Results on 30 molecules are retold here after PubChem BioAssay (NCATS).

Test in all cases: Confirmatory Screen for Target Class Profiling of Small Molecule Inhibitors of Methyltransferases (AID 1745852); as to activity change, negative = inhibition: % is scaled to controls: 0 for no effect and ±100 for the full control effect
Assay [1] deals with Catechol O-methyltransferase (Homo sapiens) (UniProt P21964). Conditions: MTase-Glo luminescence, SAH detection, recombinant enzyme; measured here: COMT max response; stronger effect = lower value.
Catechol O-methyltransferase (Homo sapiens), sequence (P21964 whole entry, looked up): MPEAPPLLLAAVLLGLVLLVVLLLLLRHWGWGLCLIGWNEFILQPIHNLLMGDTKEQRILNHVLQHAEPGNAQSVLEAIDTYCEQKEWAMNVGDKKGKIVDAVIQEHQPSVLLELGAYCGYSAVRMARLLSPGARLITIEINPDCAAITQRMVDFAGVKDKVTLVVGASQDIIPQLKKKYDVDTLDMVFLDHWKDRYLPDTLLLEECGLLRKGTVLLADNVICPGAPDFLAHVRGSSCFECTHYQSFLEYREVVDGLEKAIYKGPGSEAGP
Assay [2] concerns the target Guanidinoacetate N-methyltransferase (Homo sapiens) (UniProt Q14353). Conditions: MTase-Glo luminescence, SAH detection, recombinant enzyme; activity change, negative = inhibition: at 57.3 µM (top of the series) unless noted; series mostly up to 57.3 µM.
Assay [3] has as its target Nicotinamide N-methyltransferase (Homo sapiens) (UniProt P40261). The conditions noted are these: MTase-Glo luminescence, SAH detection, recombinant enzyme; measured here: NNMT max response; stronger effect = lower value.
In assay [4] the target is Phenylethanolamine N-methyltransferase (Homo sapiens) (UniProt P11086). The conditions noted are these: MTase-Glo luminescence, SAH detection, recombinant enzyme; measured here: PNMT max response; stronger effect = lower value.
Phenylethanolamine N-methyltransferase (Homo sapiens), sequence (P11086 whole entry, looked up): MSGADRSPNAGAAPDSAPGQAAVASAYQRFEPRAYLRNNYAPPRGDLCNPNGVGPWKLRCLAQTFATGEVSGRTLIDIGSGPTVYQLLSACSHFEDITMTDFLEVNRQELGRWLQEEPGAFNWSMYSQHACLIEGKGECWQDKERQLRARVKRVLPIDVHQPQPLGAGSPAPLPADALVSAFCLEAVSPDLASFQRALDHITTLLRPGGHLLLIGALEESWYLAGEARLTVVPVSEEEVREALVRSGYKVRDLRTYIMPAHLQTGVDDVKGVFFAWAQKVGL

Activity calls are given as the source filed them. Calls follow the shape of the full dose curve.
Potency is read from the fitted curve at half-maximal effect.

Nicotinamide N-methyltransferase (Homo sapiens), sequence (P40261 whole entry, looked up): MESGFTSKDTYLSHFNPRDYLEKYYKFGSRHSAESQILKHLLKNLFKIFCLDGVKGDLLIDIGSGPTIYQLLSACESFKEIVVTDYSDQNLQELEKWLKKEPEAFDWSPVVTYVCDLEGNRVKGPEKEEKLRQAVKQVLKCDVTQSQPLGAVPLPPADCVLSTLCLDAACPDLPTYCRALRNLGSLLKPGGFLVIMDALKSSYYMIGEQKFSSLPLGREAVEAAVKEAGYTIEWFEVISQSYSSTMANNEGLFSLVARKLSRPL

In the case of `N#Cc1ccccc1-c1cc2c(ccn2Cc2ccncc2)c(N2CCOCC2)n1`, the activity in assay [1] is -6.69%; in assay [3], -6.24%; in assay [4] it was -4.65%. The activity change, negative = inhibition in assay [2] is -0.304% [at 85.7 µM].

Regarding `Fc1cccc(-c2nnn3c2nc(NCCc2ccccc2)c2ccccc23)c1`, the activity in assay [1] is -4.7%; in assay [3], -12.6%; in assay [4] it was -9.28%. The activity change, negative = inhibition in assay [2] was -1.64%.

Regarding `O=C(CCc1nnc2n(CCc3ccccc3)c(=O)c3ccccc3n12)NCCCN1CCCCC1`, the activity was -0.192% in assay [1], 0.418% in assay [3] and 0.873% in assay [4]. Moreover, in assay [2], the activity change, negative = inhibition worked out at 0%.

Turning to `CCCC1c2cccn2CCN1C(=O)Nc1cc(Cl)ccc1C` (stereo not given), the activity was 1.08% in assay [1], -4.96% in assay [3] and -0.621% in assay [4]. Also, in assay [2], the Potency entry was “inactive”.

As to `Cc1cnc(C2CCC2)n1C1CCN(C(=O)CCC2CCCC2)CC1`, the activity in assay [1] is -8.04%; in assay [3], -13.3%; in assay [4] it was -7.48%. Also, the activity change, negative = inhibition in assay [2] is -7.84%.

On to `COC(=O)C(Cc1c[nH]c2ccccc12)NC(=O)c1ccccc1Br` (stereo not given), for which the activity in assay [1] was -2.16%; in assay [3], -4.76%; in assay [4], -7.16%. The activity change, negative = inhibition in assay [2] came to 0%.

As for `COc1ccc(NC(=O)CCc2ccnc(N3CCCC3)c2)c(OC)c1`, the activity in assay [1] was -5.64%; in assay [3] it was -4.13%; in assay [4] it was -2.38%. The activity change, negative = inhibition in assay [2] is -3.43%.

With `O=C1c2ccccc2C(=O)c2cc(S(=O)(=O)N(CCO)CCO)ccc21`, the activity in assay [1] was -23%; in assay [3] it was -1.51%; in assay [4], -73.8%. Further, in assay [2], the activity change, negative = inhibition came to 2.27%.

With `CC(C)Cn1c(=O)c2ccccc2n2c(CCC(=O)N3CCN(Cc4ccccc4)CC3)nnc12`, the activity is 0.0224% in assay [1], -55.9% in assay [3] and -3.34% in assay [4]. Moreover, the activity change, negative = inhibition in assay [2] was 2.81%.

As for `COc1ccccc1N1CCN(S(=O)(=O)c2cccc3c2C(=O)c2ccccc2C3=O)CC1`, the activity in assay [1] was -3.23%; in assay [3], -1.31%; in assay [4] it was -8.85%. Besides, the activity change, negative = inhibition in assay [2] was 2.86%.

On to `CCN(CC)CCCNC(=O)CCc1nnc2n(Cc3ccc(F)cc3)c(=O)c3ccccc3n12`, for which the activity in assay [1] is 2.05%; in assay [3], -4.75%; in assay [4], 1.85%. Also, in assay [2], the activity change, negative = inhibition was found to be 0%.

In the case of `CC1CCCCC1NC(=O)C1(C)Cn2c(cc3sccc32)C(=O)N1Cc1ccc(Cl)cc1` (stereo not given), the activity is -7.44% in assay [1], -8.12% in assay [3] and -8.77% in assay [4]. Further, the activity change, negative = inhibition in assay [2] is -6.06%.

As to `CC(NC(=O)c1ccc2c(=O)nc3c(-c4cccc(F)c4)n[nH]n3c2c1)c1ccc(F)cc1` (stereo not given), the activity in assay [1] is -18.4%; in assay [3], -28.4%; in assay [4], -25.5%. In assay [2], the Potency was 13.6 µM (active).

As to `COc1cccc(CNC(=O)c2sc(=S)n3c2[nH]c(=O)c2cc4c(cc23)OCO4)c1`, the activity in assay [1] is -25.7%; in assay [3], -43.7%; in assay [4], -28%. Besides, the Potency in assay [2] is 42.9 µM (active).

Take `O=C(O)c1ccc2c(c1)C1C=CCC1C(c1cccc(F)c1)N2` (stereo not given): the values for the activity in assay [1], in assay [3] and in assay [4] were -2.11%, 0.825% and -2.83%, respectively. The activity change, negative = inhibition in assay [2] stood at 2.71%.

For `COc1ccc2[nH]c(CNc3cc(C4CC(N)C4)nc(C)n3)cc2c1` (stereo not given), the figures for the activity in assay [1], in assay [3] and in assay [4] were -1.03%, -9.73% and 3.97%, respectively. Further, the activity change, negative = inhibition in assay [2] is 1.53%.

Regarding `COc1ccc(-c2nc3ccncc3[nH]2)cc1`, the activity in assay [1] was -92.6%; in assay [3] it was -106%; in assay [4], -86.1%. Further, the Potency in assay [2] was 12.4 µM (active).

`CC(CNC(=O)CCc1nnc2n(Cc3ccc(F)cc3)c(=O)c3ccccc3n12)c1ccccc1` (stereo not given): the activity is -6.68% in assay [1], -44.2% in assay [3] and -0.739% in assay [4]. The activity change, negative = inhibition in assay [2] was -2.31%.

Take `FC(F)(F)c1ccnc(N2CC[C@H](c3nnc(-c4ccncc4)o3)C2)n1`: the figures for the activity in assay [1], in assay [3] and in assay [4] were 2.16%, -59.3% and 3.21%, respectively. Further, the activity change, negative = inhibition in assay [2] worked out at 0.304% [at 85.7 µM].

Take `Cc1ccc(NC(=O)CSc2nnc3n(CC(C)C)c(=O)c4ccccc4n23)cc1`: the values for the activity in assay [1], in assay [3] and in assay [4] were 1.84%, -8.6% and -2.78%, respectively. The Potency entry in assay [2] is “inactive”.

Consider `FC(F)(F)c1cccc(-c2nccn3c(C4CN(Cc5ccc6cn[nH]c6c5)C4)ncc23)c1`, for which the activity was 0.457% in assay [1], -12.8% in assay [3] and -2.02% in assay [4]. Besides, the activity change, negative = inhibition in assay [2] turned out to be 4.1%.

As to `O=C(CCCc1nnc2n3nc(-c4ccccc4)nc3c3ccccc3n12)NCCN1CCCC1`, the figures for the activity in assay [1], in assay [3] and in assay [4] were 3.65%, -3.84% and 0%, respectively. The activity change, negative = inhibition in assay [2] turned out to be 0%.

Consider `COc1cccc(NC(=O)Cn2c(=O)oc3cc(S(=O)(=O)N4CCCCC4C)ccc32)c1` (stereo not given), for which the activity in assay [1] was 0.845%; in assay [3], -2.27%; in assay [4], -70.8%. Further, the activity change, negative = inhibition in assay [2] is -1.86%.

Turning to `COc1ccc(CCN2C(=O)c3ccc(-c4ccco4)n3CC2(C)C(=O)NC2CCCC2)cc1OC` (stereo not given), the activity in assay [1] was -9.3%; in assay [3], -65.9%; in assay [4] it was -5.82%. In addition, the activity change, negative = inhibition in assay [2] is -6.46%.

For `Cc1cccc(N2CCN(C(=O)CCc3nnc4n(CCC(C)C)c(=O)c5ccccc5n34)CC2)c1C`, the activity was -0.369% in assay [1], -48.8% in assay [3] and -4.73% in assay [4]. Moreover, in assay [2], the activity change, negative = inhibition was found to be 0%.

Regarding `CC1CC(C)CN(S(=O)(=O)c2ccc3c(c2)oc(=O)n3CC(=O)Nc2ccc(F)cc2)C1` (stereo not given), the activity in assay [1] is 4.26%; in assay [3], -4.58%; in assay [4], -42.5%. In addition, in assay [2], the activity change, negative = inhibition stood at 0%.

`Cc1nccn1CCC1CCN(c2nccc(-c3ccccn3)n2)CC1`: the activity in assay [1] worked out at 9.05%; in assay [3], 5.85%; in assay [4] it was 7.66%. Moreover, in assay [2], the activity change, negative = inhibition turned out to be 8.46%.

Turning to `Cc1noc(C)c1-c1cnc(Nc2ccncc2)c2c1CCO2`, the values for the activity in assay [1], in assay [3] and in assay [4] were 0.912%, -6.04% and 2.25%, respectively. Also, the activity change, negative = inhibition in assay [2] turned out to be 1.39% [at 85.7 µM].

As to `COc1ccc(-c2nnc3n(CCc4ccccc4)c(=O)c4ccccc4n23)c(OC)c1`, the activity in assay [1] is -4.93%; in assay [3] it was -9.89%; in assay [4], -5.15%. The activity change, negative = inhibition in assay [2] is -5.05%.

For `COc1ccc(CCNC(=O)c2ccc3c(=O)[nH]c4c(C(=O)NCC5CCCO5)sc(=S)n4c3c2)cc1OC` (stereo not given), the activity in assay [1] was -41.4%; in assay [3], -23.3%; in assay [4], -16.5%. In addition, in assay [2], the Potency was 27.1 µM (active).
